Laboratory results from the supplement of paper PMC12067926.

Tests used:
Assay in all cases: relative growth (AUC of 72 h growth curve relative to DMSO control, dAUC) (ratio); higher = more growth (less inhibition), active = hit call of the paper
Conditions in all cases: 20 µM;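 active = growth AUC significantly below the DMSO wells by Dunnett test; inactive = the rest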
[1] = tested on: Prolinoborus 1 (Prolinoborus fasciculus)
Procedure, shortened: (§1)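 Bacterial isolates from Icelandic stream sediments and Silwood Park soil, plus whole sediment communities, were grown to carrying capacity in Luria–Bertani medium, then diluted 1:100 into 96-well plates with each chemical at 20 µM (1% DMSO). A600 was read hourly for 72 h on a plate reader, with brief shaking before each read. Relative growth (dAUC) is the spline-integrated area under the growth curve, averaged over three biological replicates and divided by the mean of the DMSO controls.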

[2] = tested on: Pseudomonas 1 (Pseudomonas baetica)
Procedure, shortened: as §1

[3] = tested on: Pseudomonas 2 (Pseudomonas vancouverensis)
Procedure, shortened: as §1

[4] = tested on: Pseudomonas 3 (Pseudomonas mandelii)
Procedure, shortened: as §1

[5] = tested on: Pseudomonas 4 (Pseudomonas peli)
Procedure, shortened: as §1

[6] = tested on: Pseudomonas 5 (Pseudomonas baetica)
Procedure, shortened: as §1

[7] = tested on: Pseudomonas 6 (Pseudomonas sp.)
Procedure, shortened: as §1

[8] = tested on: Rhizobium 1 (Rhizobium herbae)
Procedure, shortened: as §1

[9] = tested on: Serratia 1 (Serratia sp. 2015-2462-01)
Procedure, shortened: as §1

[10] = tested on: Sphingomonas 2 (Sphingomonas sp.)
Procedure, shortened: as §1

Measured: relative growth

CON(C)C(=O)Nc1ccc(Cl)c(Cl)c1
inactive: [1] 0.886 | [2] 0.986 | [3] 0.949 | [4] 0.991 | [5] 0.982 | [6] 0.984 | [7] 1.02 | [8] 0.869 | [9] 0.978 | [10] 1.02

N#Cc1nn(-c2c(Cl)cc(C(F)(F)F)cc2Cl)c(N)c1[S+]([O-])C(F)(F)F (stereo not given)
inactive: [1] 0.897 | [2] 0.913 | [3] 0.948 | [4] 0.94 | [5] 0.987 | [6] 1.01 | [7] 0.962 | [8] 0.971 | [9] 0.96 | [10] 0.983

O=C(O)COc1ccc(Cl)cc1Cl
inactive: [1] 1.01 | [2] 0.923 | [3] 0.971 | [4] 1.04 | [5] 1.01 | [6] 0.997 | [7] 1.07 | [8] 1.03 | [9] 0.96 | [10] 1.04

CC1=NNC(=O)N(/N=C/c2cccnc2)C1
inactive: [1] 1.05 | [2] 0.636 | [3] 1.03 | [4] 0.986 | [5] 0.986 | [6] 0.971 | [7] 0.931 | [8] 1.03 | [9] 0.937 | [10] 1.03

CCOc1ccc(C(C)(C)COCc2cccc(Oc3ccccc3)c2)cc1
inactive: [1] 0.909 | [2] 1.14 | [3] 0.998 | [4] 1.02 | [5] 0.914 | [6] 0.991 | [7] 1.02 | [8] 0.851 | [9] 0.956 | [10] 0.967

CNC(=O)c1cc(C#N)cc(C)c1NC(=O)c1cc(Br)nn1-c1ncccc1Cl
inactive: [1] 0.944 | [2] 0.962 | [3] 0.986 | [4] 1.01 | [5] 0.976 | [6] 1.06 | [7] 1.06 | [8] 0.961 | [9] 0.982 | [10] 1.05

CC(C)(C)[C@@H](O)[C@H](Oc1ccc(Cl)cc1)n1cncn1
inactive: [1] 1.02 | [3] 0.991 | [4] 0.991 | [5] 0.989 | [6] 0.963 | [7] 0.953 | [8] 1.05 | [9] 1.02 | [10] 1.08
active: [2] 0.598

C/C(=N\C#N)N(C)Cc1ccc(Cl)nc1
inactive: [1] 0.963 | [2] 0.967 | [3] 1 | [4] 0.987 | [5] 0.991 | [6] 1.03 | [7] 0.981 | [8] 1.11 | [9] 0.976 | [10] 1.03

COCc1cnc(C2=NC(C)(C(C)C)C(=O)N2)c(C(=O)O)c1 (stereo not given)
inactive: [1] 1.08 | [2] 0.958 | [3] 0.98 | [4] 0.992 | [5] 0.974 | [6] 0.972 | [7] 1.01 | [8] 0.972 | [9] 1.03 | [10] 0.982

O=C(Nc1ccccc1-c1ccc(Cl)cc1)c1cccnc1Cl
inactive: [1] 0.978 | [2] 0.948 | [3] 0.972 | [4] 1 | [5] 0.986 | [6] 0.998 | [7] 0.959 | [8] 0.665 | [9] 0.971 | [10] 0.958

CN/C(=N/CC1CCOC1)N[N+](=O)[O-] (stereo not given)
inactive: [1] 0.955 | [2] 0.963 | [3] 0.983 | [4] 1.03 | [5] 1.03 | [6] 0.992 | [7] 1.06 | [8] 0.912 | [9] 1.01 | [10] 1.14

CC1(C)C(C=C(Cl)Cl)C1C(=O)OC(C#N)c1cccc(Oc2ccccc2)c1 (stereo not given)
inactive: [1] 0.983 | [2] 0.942 | [3] 1.06 | [4] 1.06 | [5] 1.04 | [6] 1.02 | [7] 1 | [8] 1.15 | [9] 1.01 | [10] 1.03

CCOC(=O)CC(SP(=S)(OC)OC)C(=O)OCC (stereo not given)
inactive: [1] 1.01 | [2] 1.03 | [3] 1.05 | [4] 1.05 | [5] 1.04 | [6] 0.994 | [7] 1.09 | [8] 0.984 | [9] 1.01 | [10] 1.15

CC1(C)C(C=C(Cl)Cl)C1C(=O)OCc1cccc(Oc2ccccc2)c1 (stereo not given)
inactive: [1] 0.985 | [2] 1.13 | [3] 0.97 | [4] 1 | [5] 0.979 | [6] 1.05 | [7] 1.13 | [8] 0.958 | [9] 0.964 | [10] 1.02

CCC(=O)Nc1ccc(Cl)c(Cl)c1
inactive: [1] 0.951 | [2] 1.04 | [3] 0.975 | [4] 0.984 | [5] 0.928 | [6] 1.01 | [7] 1.02 | [8] 0.817 | [9] 0.906 | [10] 0.927

CC(C)(C)c1ccc(CSc2cnn(C(C)(C)C)c(=O)c2Cl)cc1
inactive: [1] 0.998 | [2] 1 | [3] 1.01 | [4] 1.02 | [5] 1.02 | [6] 1.01 | [7] 1.13 | [8] 1.04 | [9] 1.06 | [10] 0.802

N#Cc1c[nH]cc1-c1cccc2c1OC(F)(F)O2
inactive: [1] 0.978 | [2] 0.952 | [3] 1 | [4] 1.03 | [5] 0.945 | [6] 0.971 | [7] 1.04 | [8] 0.932 | [9] 0.942 | [10] 0.957

ClC1C(Cl)C(Cl)C(Cl)C(Cl)C1Cl (stereo not given)
inactive: [1] 0.987 | [2] 1.04 | [3] 0.993 | [4] 0.99 | [5] 0.982 | [6] 1.04 | [7] 1.02 | [8] 0.826 | [9] 0.97 | [10] 0.949

CC(C)OC(=O)Nc1cccc(Cl)c1
inactive: [1] 0.976 | [2] 0.905 | [3] 0.958 | [4] 1.04 | [5] 0.981 | [6] 0.991 | [7] 0.921 | [8] 0.876 | [9] 0.974 | [10] 0.926

O=C1C=C(N(Cc2ccc(Cl)nc2)CC(F)F)CO1
inactive: [1] 0.95 | [2] 1.15 | [3] 0.993 | [4] 1.06 | [5] 0.993 | [6] 0.988 | [7] 1.06 | [8] 0.978 | [9] 0.962 | [10] 0.914

CCCCOC(=O)[C@H](C)Oc1ccc(Oc2ccc(C#N)cc2F)cc1
inactive: [1] 1.02 | [2] 0.985 | [3] 1.08 | [4] 1.07 | [5] 0.967 | [6] 1.06 | [7] 1.17 | [8] 1.07 | [9] 1 | [10] 1.1

CC(C)N1C(=O)c2ccccc2NS1(=O)=O
inactive: [1] 1.01 | [2] 1.16 | [3] 1.03 | [4] 1.02 | [5] 0.975 | [6] 1.01 | [7] 1.03 | [8] 1.04 | [9] 0.991 | [10] 1.01

CCc1cccc(C)c1N(C(=O)CCl)[C@@H](C)COC
inactive: [1] 1.01 | [2] 1.09 | [3] 0.996 | [4] 1 | [5] 0.993 | [6] 1.03 | [7] 1.13 | [8] 0.952 | [9] 0.985 | [10] 0.791

CC(C)OC(=O)C(C(=O)OC(C)C)=C1SCCS1
inactive: [1] 0.947 | [2] 1.16 | [3] 0.995 | [4] 1.04 | [5] 0.947 | [6] 1.03 | [7] 1.09 | [8] 0.897 | [9] 0.96 | [10] 1.1

Fc1ccc([C@]2(Cn3cncn3)O[C@H]2c2ccccc2Cl)cc1 (racemic)
inactive: [1] 0.982 | [2] 0.942 | [3] 0.973 | [4] 1.04 | [5] 0.967 | [6] 0.992 | [7] 1.07 | [8] 1.08 | [9] 0.972 | [10] 1.01

CC1(C)C(C=C(Cl)Cl)C1C(=O)OC(C#N)c1ccc(F)c(Oc2ccccc2)c1 (stereo not given)
inactive: [1] 1.04 | [2] 1.22 | [3] 1.02 | [4] 1.02 | [5] 0.964 | [6] 1.03 | [7] 1.03 | [8] 1.06 | [9] 0.994 | [10] 1.03

CS(=O)(=O)c1ccc(C(=O)C2C(=O)CCCC2=O)c([N+](=O)[O-])c1
inactive: [1] 0.983 | [2] 1.06 | [3] 1.02 | [4] 1.03 | [5] 1.05 | [6] 0.998 | [7] 0.96 | [8] 1.15 | [9] 1 | [10] 1.1

CCCC(Cn1cncn1)c1ccc(Cl)cc1Cl (stereo not given)
inactive: [1] 0.988 | [2] 1.01 | [3] 0.994 | [4] 1.02 | [5] 1.07 | [6] 1.01 | [7] 0.993 | [8] 1.04 | [9] 0.994 | [10] 1.03

CC(COc1ccc(Oc2ccccc2)cc1)Oc1ccccn1 (stereo not given)
inactive: [1] 1.03 | [2] 1.02 | [3] 1 | [4] 1.01 | [5] 1.05 | [6] 1.01 | [7] 1.08 | [8] 0.97 | [9] 0.987 | [10] 1.14
